# Assay results taken from the supplement of paper PMC4022240.
# ± gives the standard deviation.
# T1: HaloTag-ATRX ADD domain (163-292)
# T1 chain: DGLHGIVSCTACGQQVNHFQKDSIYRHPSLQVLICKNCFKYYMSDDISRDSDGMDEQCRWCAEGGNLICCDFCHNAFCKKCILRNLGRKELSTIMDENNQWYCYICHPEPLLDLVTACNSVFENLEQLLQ
# B1: Unmod H2B variant P E L A K S A P A P K K G (peptide)
# chain: PELAKSAPAPKKG
# B2: Unmod H2A variant R N D E E L N K L L G R V (peptide)
# chain: RNDEELNKLLGRV
# B3: Unmod H2A variant R N D E E L N K L L G G V (peptide)
# chain: RNDEELNKLLGGV
# B4: Unmod H2A variant I Q A V L L P K K T E S H (peptide)
# chain: IQAVLLPKKTESH
# B5: Unmod H2B variant I S K K G F K K A V V K T (peptide)
# chain: ISKKGFKKAVVKT
# B6: Unmod H2B variant A P K K G S K K A V T K A (peptide)
# chain: APKKGSKKAVTKA
# B7: Unmod H2A variant L N K L L G G V T I A Q G (peptide)
# chain: LNKLLGGVTIAQG
# B8: Unmod H2A variant L N K L L G K V T I A Q G (peptide)
# chain: LNKLLGKVTIAQG
# B9: Unmod H2A variant R N D E E L N K L L G K V (peptide)
# chain: RNDEELNKLLGKV
# B10: Unmod H2B variant P E V S S K G A T I S K K (peptide)
# chain: PEVSSKGATISKK
# B11: Unmod H2B variant P K K G S K K A V T K A Q (peptide)
# chain: PKKGSKKAVTKAQ
# B12: Unmod H2B variant P E P V K S A P V P K K G (peptide)
# chain: PEPVKSAPVPKKG
# B13: Unmod H2B variant P D P A K S A P A P K K G (peptide)
# chain: PDPAKSAPAPKKG
# B14: Unmod H2A variant G V L P N I Q A V L L P K (peptide)
# chain: GVLPNIQAVLLPK
# B15: Unmod H2B variant V P K K G S K K A I N K A (peptide)
# chain: VPKKGSKKAINKA
# B16: Unmod H2A variant L Q L A I R N D E E L N K (peptide)
# chain: LQLAIRNDEELNK
# B17: Unmod H2B variant P E P A K S A P A P K K G (peptide)
# chain: PEPAKSAPAPKKG
# B18: Unmod H2B variant P E P S K S A P A P K K G (peptide)
# chain: PEPSKSAPAPKKG
# B19: Unmod H2B variant P E P T K S A P A P K K G (peptide)
# chain: PEPTKSAPAPKKG
# B20: Unmod H2A variant V T I A Q G G V L P N I Q (peptide)
# chain: VTIAQGGVLPNIQ
# Molecular target: T1, HaloTag-ATRX ADD domain (163-292)
# Assay: peptide microarray binding signal (635 nm), min-max normalized on array (fraction of array maximum); higher = stronger binding
# Details: peptide region: Unmod H2B variant; binder concentration: 50 nM
# Method in brief: (§1)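 An Axon GenePix 4000B scanned the arrays at 635 nm for signal and at 532 nm to catch misprints. Those arrays held histone 13-mer peptide–cellulose conjugates printed in triplicate on nitrocellulose with a Cy3 tracer, blocked overnight at 4°C and probed for 1 h at 4°C with biotin-labelled HaloTag reader fusions (10 nM to 1 μM) plus streptavidin-Alexa Fluor 647 or with rabbit histone antibodies (1:10,000 to 1:2,000) plus anti-rabbit Alexa 647. Each binding signal is a triplicate-spot mean intensity, scaled min-max within its library.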
row,Binder,peptide microarray binding signal
1,B1,0.00618 ± 0.00062
2,B5,0.00683 ± 0.00024
3,B6,0.00705 ± 0.00011
4,B10,0.0052 ± 0.00018
5,B11,0.00561 ± 0.00027
6,B12,0.007868 ± 4.2e-05
7,B13,0.0068 ± 0.00035
8,B15,0.00639 ± 0.00069
9,B17,0.00404 ± 8.4e-05
10,B18,0.00618 ± 0.00016
11,B19,0.006019 ± 5.5e-05

# Same assay, conditions: peptide region: Unmod H2B variant; binder concentration: 500 nM
row,Binder,peptide microarray binding signal
1,B1,0.0121 ± 0.001
2,B5,0.0118 ± 0.00025
3,B6,0.00729 ± 0.00014
4,B10,0.00605 ± 0.00026
5,B11,0.008048 ± 4.3e-05
6,B12,0.0166 ± 0.00043
7,B13,0.00538 ± 0.00012
8,B15,0.0081 ± 0.00015
9,B17,0.00971 ± 0.00016
10,B18,0.0115 ± 0.0012
11,B19,0.0126 ± 0.00066

# Molecular target: HaloTag-ING2 PHD (mouse Ing2 200-280)
# Assay: as above
# Details: peptide region: Unmod H2B variant; binder concentration: 10 nM
# Method in brief: as §1
row,Binder,peptide microarray binding signal
1,B1,0.0037 ± 8.6e-05
2,B5,0.00227 ± 7.3e-05
3,B6,0.00185 ± 1.9e-05
4,B10,0.003103 ± 3e-05
5,B11,0.00275 ± 0.00016
6,B12,0.00889 ± 0.00055
7,B13,0.00358 ± 0.00019
8,B15,0.00263 ± 3.9e-05
9,B17,0.00346 ± 6.5e-05
10,B18,0.00406 ± 0.00015
11,B19,0.0173 ± 0.011

# Same assay, conditions: peptide region: Unmod H2B variant; binder concentration: 100 nM
row,Binder,peptide microarray binding signal
1,B1,0.0085 ± 0.0029
2,B5,0.00602 ± 0.00021
3,B6,0.00446 ± 0.00013
4,B10,0.00468 ± 0.00025
5,B11,0.00354 ± 0.00011
6,B12,0.0274 ± 0.0037
7,B13,0.004039 ± 3.4e-05
8,B15,0.0056 ± 0.00078
9,B17,0.00369 ± 5.6e-05
10,B18,0.0137 ± 0.0011
11,B19,0.0103 ± 0.0017

# Molecular target: anti-H3K4me3 antibody ab8580
# Assay: as above
# Details: peptide region: Unmod H2B variant; binder concentration: 1:2,000 dilution
# Method in brief: as §1
row,Binder,peptide microarray binding signal
1,B1,0.0013 ± 0.00034
2,B5,0.00051 ± 8.6e-06
3,B6,0.000529 ± 1.4e-05
4,B10,0.00051 ± 1.5e-05
5,B11,0.000378 ± 7.7e-06
6,B12,0.00279 ± 0.00019
7,B13,0.000868 ± 7.8e-05
8,B15,0.000529 ± 4.2e-05
9,B17,0.000359 ± 3.7e-06
10,B18,0.000963 ± 6.3e-05
11,B19,0.001 ± 0.0001

# Same assay, conditions: peptide region: Unmod H2B variant; binder concentration: 1:10,000 dilution
row,Binder,peptide microarray binding signal
1,B1,0.0028 ± 0.00029
2,B5,0.000685 ± 7.2e-06
3,B6,0.000571 ± 1.1e-05
4,B10,0.000742 ± 1.3e-05
5,B11,0.000628 ± 6.7e-06
6,B12,0.00251 ± 0.00026
7,B13,0.00097 ± 9.9e-06
8,B15,0.000856 ± 8.9e-06
9,B17,0.00097 ± 2e-05
10,B18,0.00126 ± 9.4e-05
11,B19,0.00205 ± 0.00015

# Molecular target: anti-H3K9me3 antibody ab8898
# Assay: as above
# Details: peptide region: Unmod H2B variant; binder concentration: 1:2,000 dilution
# Method in brief: as §1
row,Binder,peptide microarray binding signal
1,B1,0.000951 ± 7.1e-05
2,B5,0.000257 ± 2.7e-06
3,B6,0.000211 ± 2.2e-06
4,B10,0.000362 ± 1.3e-05
5,B11,0.000196 ± 2.1e-06
6,B12,0.000997 ± 6.3e-05
7,B13,0.000453
8,B15,0.000196 ± 2.1e-06
9,B17,0.000408
10,B18,0.000453 ± 7.5e-06
11,B19,0.000649 ± 1.2e-05

# Same assay, conditions: peptide region: Unmod H2B variant; binder concentration: 1:10,000 dilution
row,Binder,peptide microarray binding signal
1,B1,0.00133 ± 8.2e-05
2,B5,0.000461
3,B6,0.000461
4,B10,0.000634
5,B11,0.000577 ± 6.2e-06
6,B12,0.00144 ± 5.1e-05
7,B13,0.00075 ± 7.9e-06
8,B15,0.000461 ± 8.7e-06
9,B17,0.000346 ± 3.8e-06
10,B18,0.000923 ± 9.6e-06
11,B19,0.00115 ± 2e-05

# Molecular target: T1, HaloTag-ATRX ADD domain (163-292)
# Assay: as above
# Details: peptide region: Unmod H2A variant; binder concentration: 50 nM
# Method in brief: as §1
row,Binder,peptide microarray binding signal
1,B2,0.0189 ± 0.0014
2,B3,0.0156 ± 0.00038
3,B4,0.0353 ± 0.0028
4,B7,0.027 ± 0.0084
5,B8,0.0216 ± 0.0016
6,B9,0.0192 ± 0.00022
7,B14,0.0417 ± 0.0058
8,B16,0.0213 ± 0.0039
9,B20,0.0238 ± 0.001

# Same assay, conditions: peptide region: Unmod H2A variant; binder concentration: 500 nM
row,Binder,peptide microarray binding signal
1,B2,0.00157 ± 0.00011
2,B3,0.0164 ± 0.00093
3,B4,0.0333 ± 0.018
4,B7,0.0141 ± 0.0028
5,B8,0.028 ± 0.0031
6,B9,0.024 ± 0.0011
7,B14,0.0254 ± 0.026
8,B16,0.0279 ± 0.0038
9,B20,0.0447 ± 0.00046

# Molecular target: HaloTag-ING2 PHD (mouse Ing2 200-280)
# Assay: as above
# Details: peptide region: Unmod H2A variant; binder concentration: 10 nM
# Method in brief: as §1
row,Binder,peptide microarray binding signal
1,B2,0.00269 ± 9.9e-05
2,B3,0.00412 ± 5.7e-05
3,B4,0.0199 ± 0.00099
4,B7,0.00615 ± 0.00035
5,B8,0.006087 ± 5.8e-05
6,B9,0.00513 ± 0.00017
7,B14,0.0142 ± 0.0058
8,B16,0.005968 ± 4.9e-05
9,B20,0.0169 ± 0.00042

# Same assay, conditions: peptide region: Unmod H2A variant; binder concentration: 100 nM
row,Binder,peptide microarray binding signal
1,B2,0.0085 ± 0.00045
2,B3,0.00397 ± 0.0011
3,B4,0.0828 ± 0.029
4,B7,0.0259 ± 0.0025
5,B8,0.032 ± 0.015
6,B9,0.00907 ± 0.002
7,B14,0.0437 ± 0.0091
8,B16,0.03182 ± 0.00024
9,B20,0.0193 ± 0.0019

# Molecular target: anti-H3K4me3 antibody ab8580
# Assay: as above
# Details: peptide region: Unmod H2A variant; binder concentration: 1:2,000 dilution
# Method in brief: as §1
row,Binder,peptide microarray binding signal
1,B2,0.000189 ± 4.1e-06
2,B3,0.0091 ± 0.00022
3,B4,0.00283 ± 0.0019
4,B7,0.00748 ± 0.0012
5,B8,0.00715 ± 0.00038
6,B9,0.00181 ± 0.00069
7,B14,0.000944 ± 0.00025
8,B16,0.0182 ± 0.0049
9,B20,0.00821 ± 0.007

# Same assay, conditions: peptide region: Unmod H2A variant; binder concentration: 1:10,000 dilution
row,Binder,peptide microarray binding signal
1,B2,0.0016 ± 9.6e-05
2,B3,0.00171 ± 3.3e-05
3,B4,0.00371 ± 0.00028
4,B7,0.00177 ± 0.0002
5,B8,0.00171 ± 3.3e-05
6,B9,0.00217 ± 3.9e-05
7,B14,0.0081 ± 0.0012
8,B16,0.00422 ± 0.00051
9,B20,0.00451 ± 0.0005

# Molecular target: anti-H3K9me3 antibody ab8898
# Assay: as above
# Details: peptide region: Unmod H2A variant; binder concentration: 1:2,000 dilution
# Method in brief: as §1
row,Binder,peptide microarray binding signal
1,B2,0.000604 ± 2e-05
2,B3,0.0018 ± 0.00014
3,B4,0.00285 ± 0.00015
4,B7,0.0011 ± 4.3e-05
5,B8,0.00115 ± 4.6e-05
6,B9,0.00159 ± 3.2e-05
7,B14,0.00384 ± 0.00031
8,B16,0.00439 ± 0.00042
9,B20,0.00338 ± 0.00037

# Same assay, conditions: peptide region: Unmod H2A variant; binder concentration: 1:10,000 dilution
row,Binder,peptide microarray binding signal
1,B2,0.00173 ± 3.3e-05
2,B3,0.00259 ± 6.1e-05
3,B4,0.0045 ± 0.00048
4,B7,0.00138 ± 3.6e-05
5,B8,0.001614 ± 1.6e-05
6,B9,0.001787 ± 1.7e-05
7,B14,0.0113 ± 0.0018
8,B16,0.00588 ± 0.00021
9,B20,0.00306
